The source made the active and inactive calls. The calls were made as follows: active = hit-call score of the fitted dose curve at least 0.9, where 1 is the maximum; inactive = score below 0.9.

Drawing on PubChem BioAssay (EPA / NIEHS), this text covers outcome and AC50 for 40 compounds.

Chain of Nuclear factor NF-kappa-B p105 subunit (Homo sapiens) (P19838 whole entry, looked up): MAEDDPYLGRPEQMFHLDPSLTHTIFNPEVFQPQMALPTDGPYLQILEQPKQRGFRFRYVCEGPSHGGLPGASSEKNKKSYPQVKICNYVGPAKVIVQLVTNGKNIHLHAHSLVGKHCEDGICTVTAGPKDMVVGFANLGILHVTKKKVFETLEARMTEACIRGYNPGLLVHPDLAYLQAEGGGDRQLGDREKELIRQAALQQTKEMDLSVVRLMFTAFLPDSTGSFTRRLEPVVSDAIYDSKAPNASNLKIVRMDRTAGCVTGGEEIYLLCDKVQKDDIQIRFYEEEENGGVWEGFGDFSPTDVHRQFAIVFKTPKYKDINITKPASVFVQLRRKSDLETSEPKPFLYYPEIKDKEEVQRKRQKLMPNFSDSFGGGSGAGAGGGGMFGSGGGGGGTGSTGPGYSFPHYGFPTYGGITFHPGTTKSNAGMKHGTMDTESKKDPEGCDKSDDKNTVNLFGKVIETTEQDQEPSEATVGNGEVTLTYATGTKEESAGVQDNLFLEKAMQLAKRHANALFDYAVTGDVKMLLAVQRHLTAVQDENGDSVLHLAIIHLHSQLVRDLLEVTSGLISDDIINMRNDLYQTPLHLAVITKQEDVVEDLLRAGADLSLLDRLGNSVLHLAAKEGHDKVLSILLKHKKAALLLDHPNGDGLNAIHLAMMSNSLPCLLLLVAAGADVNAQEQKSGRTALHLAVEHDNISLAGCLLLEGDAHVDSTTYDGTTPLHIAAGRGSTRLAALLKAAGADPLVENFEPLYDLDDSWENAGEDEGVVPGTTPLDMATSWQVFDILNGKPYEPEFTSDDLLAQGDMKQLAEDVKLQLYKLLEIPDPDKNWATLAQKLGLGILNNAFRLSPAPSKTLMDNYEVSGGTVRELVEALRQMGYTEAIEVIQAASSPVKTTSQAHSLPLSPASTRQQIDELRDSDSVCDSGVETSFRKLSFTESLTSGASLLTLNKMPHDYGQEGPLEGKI

Read-out in the test: Nuclear factor NF-kappa-B p105 subunit (Homo sapiens) (UniProt P19838)
Nature of the test: LTEA_HepaRG_NFKB1: Life Technologies and Expression Analysis (LTEA) Assay for Nuclear Factor Kappa B Subunit 1 (NFKB1) using HepaRG (AID 2283521).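 As to outcome: TaqMan qRT-PCR transcript normalised to ACTB GAPDH and POLR2A housekeeping genes.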 The note with it: mRNA level, 48 h; actives raise or lower the signal. The method, then: LTEA_HepaRG is a cell based, multiplexed-readout assay that uses HepaRG, a human liver cell line, with measurements taken at 48 hours after chemical dosing on a 96-well plate.LTEA_HepaRG_NFKB1 is one of 102 assay component(s) measured in the LTEA HepaRG cell culture assay. It is a marker of Cell proliferation, survival, death.Data from the assay component LTEA_HepaRG_NFKB1 was analyzed into 1 endpoint. This assay endpoint, LTEA_HepaRG_NFKB1, was analyzed with bidirectional fitting relative to DMSO as the negative control and baseline of activity. Using a type of inducible reporter, measures of mRNA induction for gain or loss-of-signal activity can be used to understand regulation of transcription factor activity. To generalize the intended target to other relatable targets, this assay endpoint is annotated to the dna binding intended target family, where the subfamily is NF-kappa B.
A total of 1060 chemcials from the ToxCast library were tested in eight-point concentration-response experiments. Cell culture and cytotoxicity assays were conducted at Thermo Fisher Scientific's Custom Services facility (Madison, WI). A single lot of human HepaRG cells (Thermo Fisher Scientific, Frederick, MD) was used for the cell culture experiments. 96-well format collagen type I coated plates of human HepaRG cells were prepared using established methods. Briefly, cryopreserved HepaRG cells were thawed, plated at a density of approximately 100,000 cells/well in HepaRG Thaw, Plate, and General Purpose media (HPRG770, Thermo Fisher Scientific), and incubated for 48 hours. 0.5% DMSO was selected as vehicle control to balance the requisite need of DMSO in HepaRG cultures to maintain differentiation (for example, baseline metabolism, proportions of hepatocytes vs. cholangiocytes), while enabling further hepatic receptor pathway activation (for example, PXR and CAR) in response to chemical exposure. 48 hours after plating, the culture medium was replaced with HepaRG Serum-Free Incudtion Media. Cells were exposed to each test chemical in duplicate and maintained in CO2 incubators for another 48 hours. Chemical plates were thawed to room temperature and 200x concentrations of treatment groups were prepared. 8-point conentration-reponse curves were made with the highest exposure at 100 uM, followed by half-log dilutions, all in 0.5% DMSO. Each test plate contained variouse controls, induction positive controls (1mM phenobarbital), cytotoxicity positive controls ([…] aflatoxin B1), vehicle controls (0.5% DMSO), and total lysis controls (0.5% DMSO). Cell morphology images were taken using an Essen IncuCyte FLR automated microscope, with six 96-well plates imaged in about 24 minutes. Images were captured and exported and JPEG files. Spent culture media was transfered to black-well plates for the LDH assay, and remaining media was sorted at -80 C for later use. Cells were treated with RLT buffer and frozen until shipped for gene expression analysis. Total RNA was isolated from the cell suspension in 75 uL of Buffer RLT (Qiagen, Germantown, MD 20874) by Quintiles/Expression Analysis (Durham, NC) using a custom isolation procedure. Total RNA from each plate well was transferred to a preamplification plate. Fluidigm's 96.96 Dynamic ArrayTM (Fluidigm, Amsterdam, the Netherlands) technology was used for gene expression analyses by quantitative reverse transcription polymerase chain reaction (qRT-PCR, performed by Quintiles/Expression Analysis, Durham, NC)89. Standard TaqManTM Assays (Applied Biosystems/ThermoFisher Scientific, Foster City, CA) were used to assess the expression of 93 genes selected based on their selectivity and sensitivity to important hepatic receptors known to be modulated by environmental chemicals; importance in human hepatocyte functionality; and hepatotoxicity. […]
Take `CC[C@@H]1C[C@H](N(Cc2cc(C(F)(F)F)cc(C(F)(F)F)c2)C(C)=O)c2cc(C(F)(F)F)ccc2N1C(=O)OC(C)C`: the outcome was inactive.
On to `CCCCOC(=O)CC(CC(=O)OCCCC)(OC(C)=O)C(=O)OCCCC`, for which the compound was classed as inactive.
As to `O=CCCCC=O`, the result was inactive.
For `O=C(O)c1ccccc1C(=O)OCc1ccccc1`, the call was inactive.
Consider `CO[C@H]1/C=C/O[C@@]2(C)Oc3c(C)c(O)c4c(O)c(c(/C=N/N5CCN(C)CC5)c(O)c4c3C2=O)NC(=O)/C(C)=C\C=C\[C@H](C)[C@H](O)[C@@H](C)[C@@H](O)[C@@H](C)[C@H](OC(C)=O)[C@@H]1C`, for which the compound was called inactive.
Consider `CN(C)C(=O)C1(N2CCCCC2)CCN(CC[C@@]2(c3ccc(Cl)c(Cl)c3)CN(C(=O)c3ccccc3)CCO2)CC1`, for which the AC50 was 80.3 µM (active).
Take `OCCO`: the outcome was inactive.
As to `CCCC(=O)OCCC(C)C`, the compound was classed as inactive.
As for `COc1cccc([C@H](O)C2CCN(CCc3ccc(F)cc3)CC2)c1OC`, the outcome was inactive.
Consider `CN(C[C@@H](CC[N+]12CCC(C3CCCCC3)(CC1)CC2)c1ccc(Cl)c(Cl)c1)C(=O)c1cc(C(F)(F)F)cc(C(F)(F)F)c1`, for which the AC50 was 89.7 µM (active).
With `CN1C(=O)CC[C@H]1c1cccnc1`, the outcome was inactive.
Turning to `CCCCCCCCCCCO`, the result was inactive.
In the case of `O=C(Nc1ccc(Cl)cc1)Nc1ccc(Cl)c(Cl)c1`, the concentration at half-maximal activity (AC50) is 12.2 µM (active).
Take `c1ccc2n[nH]nc2c1`: the compound was called inactive.
Consider `COc1ccc2cc(S(=O)(=O)N[C@H](CC(=O)N[C@H](Cc3ccc(CN4[C@H](C)CCC[C@@H]4C)cc3)C(=O)N(C)C(C)C)c3ccc4c(c3)OCO4)ccc2c1`, for which the AC50 is 31.2 µM (active).
For `CCN(Cc1cccnc1)C(=O)c1cccc(Cl)c1[C@]1(C)C(=O)N(Cc2ccc(OC)cc2OC)c2ccc(Cl)cc21`, the AC50 was 26.5 µM (active).
On to `CCN(Cc1cccc(S(=O)(=O)O)c1)c1ccc(C(=C2C=CC(=[N+](CC)Cc3cccc(S(=O)(=O)O)c3)C=C2)c2ccccc2S(=O)(=O)[O-])cc1`, for which the call was inactive.
`CCN(CC)C(=O)c1cc(S(=O)(=O)Cc2ccccc2)c(N2CCC(c3ccccc3)CC2)cc1N(CC)CCN(C)C`: the AC50 is 28.1 µM (active).
Consider `C[C@]12CC[C@@H]3c4ccc(O)cc4CC[C@H]3[C@@H]1CCC2=O`, for which the compound was classed as inactive.
Still for that read-out and setting: in the case of `Oc1ccc2ccccc2c1` it was “inactive”; in that of `c1ccc2ccccc2c1`, “inactive”; in that of `CC(=O)N1CCN(c2ccc(OC[C@H]3CO[C@](Cn4ccnc4)(c4ccc(Cl)cc4Cl)O3)cc2)CC1`, “inactive”.
On to `NCc1cccc(C2CCN(C(=O)c3ccc(C#Cc4ccccc4F)o3)CC2)c1`, for which the compound was called inactive.
On to `CCCCCCCCCCCC[N+](C)(C)C`, for which the compound was classed as inactive.
In the case of `CC(C)(O)c1ccc(CNC(=O)c2cccnc2Oc2ccc3nonc3c2)cc1`, the result was inactive.
As for `CCCCCCCCCC(=O)O`, the result was inactive.
In the case of `CN1C(=O)N(c2ccccc2Br)Cc2cnc(Nc3ccc4c(c3)OCC(CO)O4)nc21` (stereo not given), the AC50 is 19.5 µM (active).
`COc1cc(C(=O)NC2CCN(C)CC2)ccc1Nc1ncc2c(n1)N(C1CCCC1)CC(F)(F)C(=O)N2C`: the AC50 was 11.7 µM (active).
Take `CC(C)(c1cc(Br)c(O)c(Br)c1)c1cc(Br)c(O)c(Br)c1`: the compound was classed as inactive.
With `CC(O)CC(C)(C)O` (stereo not given), the compound was classed as inactive.
Regarding `O=C(OCCCCCCOC(=O)c1ccccc1)c1ccccc1`, the call was inactive.
In the case of `c1ccc(C[n+]2cccc3ccccc32)cc1`, the compound was called inactive.
Turning to `CCCCCCCCN(C)CCCCCCCC`, the compound was classed as inactive.
Same read-out and setting: the entry for `Cc1cc2c(cc1C(F)(F)F)N(C(=O)Nc1ccc(Oc3cccnc3C)nc1)CC2` is “inactive”.
As for `CCCCCCCCOc1ccc(C(=O)c2ccccc2)c(O)c1`, the compound was called inactive.
As to `Clc1ccccc1C(c1ccccc1)(c1ccccc1)n1ccnc1`, the call was inactive.
Still for that read-out and setting: the entry for `Clc1cc(Cl)c2c(c1)N=C1CCCCCN1C2` is “inactive”.
On to `O=C=NCCCCCCN=C=O`, for which the compound was called inactive.
For the compound `Cc1c2ccccc2c(C)c2c1ccc1ccccc12`, the outcome was inactive.
With `CCCCCCCCOC(=O)c1cc(O)c(O)c(O)c1`, the compound was classed as inactive.
